Test results as given in PubChem BioAssay AID1233 (SRMLSC, 2008).
Results with a measured potency or affinity are listed apart. Activity calls are given as the source filed them.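 How the source made its calls: active means a dose-response curve fit returns a half-maximal inhibitory concentration, extrapolated values included; inactive means the fit returns no such concentration.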

biological target: HMG-CoA reductase [Enterococcus faecalis] (UniProt Q9FD70); assay: class II HMG-CoA reductase inhibition potency – biochemical, Enterococcus faecalis, confirmation (AID 1233);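 further: 0% = full reaction carrier wells and 100% = background wells lacking mevalonate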; details: purified E. faecalis HMGR, NADPH absorbance 340 nm kinetics; series mostly up to 100 µM; inhibition: at the top concentration

Compound | inhibition
COc1ccc(C2C(C(C)=O)=C(Nc3ccccc3)CC(C)(O)C2C(C)=O)cc1OC (configuration not stated) | -6.21% (inactive)
COC(=O)C1=C(C)NC(C)=C(C(=O)OC)C1C1CC=CCC1 (configuration not stated) | -1.61% (inactive)
Cc1nn(CCC(=O)NNC(=S)Nc2ccc([N+](=O)[O-])cc2)c(C)c1[N+](=O)[O-] | -3.33% (inactive)
O=C(Nc1ccc(N2CCCCC2)cc1)c1ccc2c(c1)OCCO2 | -4.93% (inactive)
COCCCNC(=O)CCCC(=O)NCCCOC | -2.96% (inactive)
Clc1cccc(CN2CCC(Cc3ccccc3)CC2)c1 | -2.19% (inactive)
C=CCOc1c(Br)cc(CNc2nccs2)cc1OC | -11.1% (inactive)
CCCS(=O)(=O)N1CCN(C(=O)c2ccc(-c3ccccc3)cc2)CC1 | -1.69% (inactive)
COc1cc(-c2nnc(SC/C=C/c3ccccc3)n2N)cc(OC)c1OC | -0.99% (inactive)
O=[N+]([O-])c1ccc(Cl)c(-c2ccc(/C=N/c3c(-c4ccco4)nc4ccccn34)o2)c1 | -2.88% (inactive)
CCC1(CC)C(=O)NN(c2ccccc2)C1=O | -1.66% (inactive)
Cc1c(NS(=O)(=O)c2ccc3c(c2)Cc2ccccc2-3)c(=O)n(-c2ccccc2)n1C | -2.26% (inactive)
Cc1cc(Cl)ccc1Oc1nccc(N(C)C)c1C#N | -1.84% (inactive)
Cc1ncc([N+](=O)[O-])n1CC(C)O (configuration not stated) | -3.39% (inactive)
O=c1[nH]ncc2c3ccccc3n(Cc3cccc(Cl)c3)c12 | -6.09% (inactive)
Cc1ccccc1NC(=O)Cn1c(CCC(=O)O)ccc1-c1cccs1 | -2.46% (inactive)
N#Cc1c2c(c(-c3ccccc3Cl)[nH]c1=S)CCCC2 | 0.99% (inactive)
CCn1c2ccccc2c2cc(NC(=O)CSc3nnc(-c4ccc(OC)c(OC)c4)n3N)ccc21 | 0.13% (inactive)
CCCCOc1ccccc1NC(=O)CC1SC(=NCC)N(CC)C1=O (configuration not stated) | -3.93% (inactive)

Compound | inhibition
CC(C)OC(=O)NC(C)(C)COC(=O)Nc1cccc(Cl)c1 | -4.08% (inactive)
COc1ccccc1C(=O)N/C(=C/c1ccc(Br)cc1)C(=O)NCC(=O)O | -3.29% (inactive)
CN(C)CCCN(Cc1ccccc1)C(=S)Nc1ccc(SC(F)F)cc1 | -2.21% (inactive)
CCCCCOC(=O)Cn1c(N2CCOCC2)nc2c1c(=O)[nH]c(=O)n2C | 0.09% (inactive)
Cc1cccc(C(=O)NC2CCN(C(=O)Nc3ccccc3C)CC2)c1 | -0.56% (inactive)
Cc1[nH]nc2c1C(CCc1ccccc1)C(C#N)=C(N)O2 (configuration not stated) | -4.55% (inactive)
O=C(N/N=C/C(Cl)=C/c1ccccc1)c1cnccn1 | -8.76% (inactive)
COc1ccc(S(=O)(=O)N2CC=C(C(=O)Nc3ccc(NC(C)=O)cc3)CC2)cc1 | -6.83% (inactive)
O=C(NCC(=O)N(Cc1cccs1)C(C(=O)NC1CCCC1)c1ccncc1)c1ccco1 (configuration not stated) | -4.43% (inactive)
Fc1ccc(-c2csc3[n+]2CCS3)cc1 | -7.64% (inactive)
Cc1ccccc1-c1oc(C)c(C)[n+]1[O-] | -3.5% (inactive)
Cc1nn(-c2cc(N3CCCCCC3)ccc2[N+](=O)[O-])c(=O)c2ccccc12 | -0.09% (inactive)
O=C(Nc1ccc(S(=O)(=O)Nc2ccccc2)cc1)C1COc2ccccc2O1 (configuration not stated) | -3.81% (inactive)
CNc1cc(N2CCCCCC2)ccc1[N+](=O)[O-] | -0.58% (inactive)
CCCSc1nnc2n(N)c(=O)c3ccccc3n12 | -3.93% (inactive)
Cc1ccc(NC(=O)c2ccc3nc[nH]c3c2)c(O)c1 | -4.7% (inactive)
CCOC(=O)c1c(NC(=O)CSc2nnc(C)s2)sc2c1CCC(CC)C2 (configuration not stated) | -5.44% (inactive)
CC(=O)NCCn1c(SCc2cc(=O)n3cc(Cl)ccc3n2)nc2ccccc2c1=O | -10.6% (inactive)
